Results taken from PubChem BioAssay AID504462 (Sanford-Burnham Center for Chemical Genomics, 2011).
The campaign covered roughly 340,000 compounds. About 1,700 (0.5%) were called active. For the sample, actives were picked, then their nearest neighbours and some compounds at random. Values without a mark were called inactive. No stated cut-off is given here; in the data, active means inhibition above about 40%; inactive means the rest.

Biological target: Cysteine protease ATG4B (Homo sapiens) (UniProt Q9Y4P1)
Experiment: blockers of ATG4B cysteine protease activity – biochemical, fluorescence, uHTS, primary screen (AID 504462)
Conditions: ATG4B cleavage of LC3-PLA2, NBD-HPC fluorescence, 1 h; at 8.33 µM; hits give high values

Chain of Cysteine protease ATG4B (Homo sapiens) (Q9Y4P1 whole entry, looked up): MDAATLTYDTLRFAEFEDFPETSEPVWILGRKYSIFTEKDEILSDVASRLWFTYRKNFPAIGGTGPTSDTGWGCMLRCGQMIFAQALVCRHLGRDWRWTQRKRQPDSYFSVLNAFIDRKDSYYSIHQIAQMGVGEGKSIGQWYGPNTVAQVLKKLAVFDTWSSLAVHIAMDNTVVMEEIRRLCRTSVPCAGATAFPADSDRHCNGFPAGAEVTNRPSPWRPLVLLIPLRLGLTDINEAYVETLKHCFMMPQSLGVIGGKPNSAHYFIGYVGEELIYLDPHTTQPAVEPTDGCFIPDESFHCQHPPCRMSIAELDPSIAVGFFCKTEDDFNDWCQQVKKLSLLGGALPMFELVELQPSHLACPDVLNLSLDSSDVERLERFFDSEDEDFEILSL

Structure (SMILES)	inhibition
O=C(CC1C(=O)NCCN1CC(c1ccccc1)c1ccccc1)NCC1CCOCC1 (stereo not drawn)	5.98%
Cc1cccc(C(=O)N2CCc3c([nH]c4ccccc34)C2CC(C)C)n1 (stereo not drawn)	-9.03%
O=C(O)C1C2C=CC(C2)C1C(=O)NCc1ccccc1 (stereo not drawn)	1.32%
CC1=C/C(=N\S(=O)(=O)c2ccccc2)C(C(C)C)=CC1=O	66% (active)
Cc1nc([N+](=O)[O-])nn1C12CC3CC(CC(Br)(C3)C1)C2	2.28%
NC(=O)Cc1ccc2c(c1)[nH]c1ccccc12	47.3% (active)
COc1ccc(/C=C2\N=C3CCCN3C2=O)cc1	0.67%
CS(=O)(=O)Nc1ccc(C(=O)N2CCCC2)cc1	-2.74%
O=C(CSc1nnc(-c2cccs2)n1Cc1ccccc1)N1CCc2ccccc2C1	31.5%
C#CCOCCOCCOCCNc1nc(N2CCN(C(=O)[C@H](CCCN=C(N)N)n3cc(C(N)[C@@H](C)CC)nn3)CC2)nc(N2CCN(C(=O)[C@H](CO)n3cc([C@@H](N)C(C)C)nn3)CC2)n1 (stereo partly drawn)	-2.36%
Cc1ccc(Nc2cc(=O)n(C3CCCCC3)c(=O)[nH]2)cc1C	49.4% (active)
COc1cc(/C=C/C(=O)O)cc(S(=O)(=O)Nc2ccccc2SC)c1OC	-3.57%
O=C(O)C(c1ccccc1)N1C(=O)/C(=C\c2ccc(-c3cccc(Cl)c3)o2)SC1=S (stereo not drawn)	59.4% (active)
NS(=O)(=O)c1ccc(NC(=S)Nc2ccc(Br)c(Cl)c2)cc1	1.95%
O=C(CN(C(=O)c1csnn1)c1cccc(Cl)c1)NC1CCCC1	5.82%
O=C(O)c1ccccc1/C=N/Nc1ccc(S(=O)(=O)Nc2ccc(Cl)cc2)cc1[N+](=O)[O-]	1.28%
O=C(Nc1nnc(SCc2c(Cl)cccc2Cl)s1)c1cccc([N+](=O)[O-])c1	7.45%
COC(=O)Cc1ccc(NC(=S)NCc2ccccc2)cc1	8.5%
CCCn1c(C)cc(-c2csc(NC(=O)CCc3nc4ccccc4c(=O)[nH]3)n2)c1C	-1.22%
CSc1ccccc1C(=O)NCc1ccccc1	5.57%

Structure (SMILES)	inhibition
O=C(COC(=O)Cn1[nH]c(=O)c2ccccc2c1=O)Nc1c(Cl)cccc1C(F)(F)F	1.19%
Cc1ccc(OCCOc2cccc(/C=N/NC(N)=O)c2)cc1	-2.28%
CC1(C)CC(=O)C=C(NCCCN2CCCC2=O)C1	2.66%
Cn1cccc1/C=C1\SC(=S)N(NC(=O)c2ccc(Cl)cc2)C1=O	11.7%
NS(=O)(=O)c1ccc(CCNc2nc(C(F)(F)F)nc3ccccc23)cc1	-2.12%
ClC1(Cl)CC1CSc1ncn[nH]1 (stereo not drawn)	-3.17%
CC(C)(C)c1ccc(OC2=CS(=O)(=O)c3ccccc32)cc1	46.1% (active)
CCC(C)N(C(=O)COC(=O)C1C(C(=O)OC)=C(C)NC(C)=C1C(=O)OC)C1CCS(=O)(=O)C1 (stereo not drawn)	-4.18%
Nc1nc(SCC(=O)NCCN2CCOCC2)nc2sc3c(c12)CCC3	-9.91%
Cc1ccccc1-n1c(C)cc(/C=C2\NC(=O)NC2=O)c1C	-2.07%
Nc1c(N(CCCO)C(=O)C2CCCC2)c(=O)[nH]c(=O)n1Cc1ccccc1	2.96%
O=C(c1cn2ccccc2n1)N1CCc2c([nH]c3ccccc23)C1c1ccccn1 (stereo not drawn)	-13.7%
Cc1cc(SCc2c(F)cccc2Cl)nc(=O)[nH]1	-6.36%
CN(Cc1ccc(F)cc1Cl)S(=O)(=O)c1cccs1	11%
CS(=O)(=O)C1=NN2C(=N)/C(=C\c3ccc(OCCOc4ccccc4)cc3)C(=O)N=C2S1	-1.7%
O=[N+]([O-])/C=C/c1ccc2c(ccn2Cc2ccccc2)c1	5.14%
Cn1c(SCc2c(F)cccc2Cl)nnc1-c1cnccn1	-6.8%
O=C(CN(C(=O)c1csnn1)c1ccc(Br)cc1)NC1CCCC1	-4.03%
COC(=O)c1c(NC(=O)c2c(Cl)cnn2C)sc(C)c1C	-7.14%
CCN1CCN(c2c(Cl)cccc2NC(=O)c2ccc(Br)o2)CC1	56.4% (active)

Structure (SMILES)	inhibition
CN(c1ccc(OCC(=O)NC2=NCCS2)cc1)S(=O)(=O)c1ccc(F)cc1	-9.32%
COc1cccc(CNc2nc(C(F)(F)F)nc3ccccc23)c1	49% (active)
CCOc1ccc(CCNC(=O)COC(=O)CCS(=O)(=O)c2ccc(C)cc2)cc1OCC	-3.02%
COC(=O)c1c(NC(=O)COC(=O)[C@@H](NS(=O)(=O)c2ccccc2)C(C)C)sc2c1CCC2	71% (active)
Cc1ccc(S(=O)(=O)N(Cc2cccc([N+](=O)[O-])c2)C(=O)N2CCN(C)CC2)cc1	3.55%
COc1ccc2c(c1)CCc1c(C(=O)N3CCCC3)noc1-2	-6.35%
COc1ccc(S(=O)(=O)/N=C2\C=C(NS(=O)(=O)c3ccccc3)C(=O)c3ccccc32)cc1	-24.5%
Cc1cc(C)nc(-n2ncc3c2CC(c2ccc(C(C)C)cc2)CC3=O)n1 (stereo not drawn)	-17.4%
CCOn1c(SC(C)C)nc2ccccc2c1=O	7.51%
Fc1ccc2[nH]c3c(N4CCN(Cc5ccc6c(c5)OCO6)CC4)ncnc3c2c1	48.4% (active)
CC1CC(C)CN(C/C=C/c2ccccc2[N+](=O)[O-])C1 (stereo not drawn)	11.3%
C=CCC1(CC=C)CCCN1C(=O)c1cc(COc2ccc(-n3cncn3)cc2)on1	7.84%
O=C(c1cccs1)N1CCN(Cc2ccc3c(c2)OCO3)CC1	-7.13%
CCOc1ccc(NC(=O)CSc2nc3c(c(=O)n2-c2ccccc2OC)SCC3)cc1	-6.73%
O=c1c2sccc2nc(SCc2cc(=O)n3ccccc3n2)n1-c1ccc(Br)cc1	47.5% (active)
Cc1cccc(OCCC(=O)OCc2csc(CC(=O)Nc3ccccc3C)n2)c1	-6.31%
Cn1cccc1C(=O)N1CCc2ccccc2C1	-0.25%
Cc1ccc(C)c(-n2cc(CN3CCN(C(=O)c4ncn[nH]4)CC3)c(-c3ccccc3)n2)c1	2.98%
